This note sets out measurements from PubChem BioAssay (EPA / NIEHS).

Inconclusive results are not listed. The source holds several records for some structures; these can differ, active in one and inactive in another. The source made the active and inactive calls. Rule for the calls, unless noted: active = hit-call score of the fitted dose curve at least 0.9, where 1 is the maximum; inactive = score below 0.9.

The nature of assay [1]: CCTE_Shafer_MEA_dev_firing_rate_mean: CCTE's Neural Network Formation Assay for Mean Firing Rate, Shafer Lab (AID 2284031).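 Note: AUC of well mean spike rate recorded on DIV 5 7 9 and 12.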 An outline of the steps:
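Rat primary cortical neurons were seeded on multielectrode arrays and treated from plating through day 12, with redosing at each feed. Spontaneous spiking was recorded four times; mean firing rate AUC was fitted downward against DMSO.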

Assay [2] in a line: CCTE_Shafer_MEA_dev_per_burst_spike_percent: CCTE's Neural Network Formation Assay for Percent of Spikes in a Burst, Shafer Lab (AID 2284032).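 For AC50: fitted as a decrease in burst spike percentage below DMSO baseline.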 An outline of the steps: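 Rat primary cortical neurons on 16-electrode MEA wells, dosed from plating day 0 for 12 days with renewal on DIV 5 and 9; spikes-in-bursts percentage averaged over bursting electrodes, collapsed as AUC across days 5, 7, 9, 12; loss direction versus DMSO.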

A short description of assay [3]: CCTE_Deisenroth_AIME_384WELL_CTox_Inactive: Cytotoxicity Assessment (CTOX) in CCTE's 384-well Estrogen Receptor Transactivation Assay without AIME metabolic competence (metabolism negative), Deisenroth Lab (AID 2284039; active = hit-call score of the fitted dose curve at least 0.9, where 1 is the maximum;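 note: cell viability via live-cell protease substrate cleaved to fluorescent probe; cells exposed 24 h to medium preincubated 2 h with alginate-water beads without S9; loss of fluorescence signal means loss of viability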). An outline of the steps:
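Metabolism-negative arm: chemicals (10-point, 0.002 - 200 uM) preincubated 2 h with alginate-water lids, medium moved onto VM7Luc4E2 cells for 24 h. Fluorescent live-cell protease readout; bidirectional curve fit.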

On to `FCOC(C(F)(F)F)C(F)(F)F`, for which the call in assay [1] and in assay [2] was inactive.
Regarding `OCC(F)(F)C(F)(F)C(F)(F)C(F)(F)C(F)(F)C(F)(F)C(F)(F)C(F)(F)C(F)(F)C(F)(F)C(F)(F)F`, the compound was classed as inactive in assay [1] and in assay [2]. For the same compound, the AC50 (commonly the midpoint of the concentration-response curve, whichever way the signal moves) in assay [2] is 15 µM (active).
Take `FC(F)=C(F)C(F)(F)C(F)(F)C(F)(F)C(F)F`: the compound was called inactive in assay [1] and in assay [2].
`O=C(CC(=O)C(F)(F)C(F)(F)C(F)(F)F)c1cccs1`: in assay [1], the compound was called inactive. Further, the AC50 in assay [2] was 8.19 µM (active).
With `O=CC(F)(F)C(F)(F)C(F)(F)F`, the call in assay [1] and in assay [2] was inactive.
With `Cc1ccc(S(=O)(=O)O)cc1`, the compound was called inactive in assay [3].
For the compound `O=C(O)C(F)(F)OC(F)(F)C(F)(F)OC(F)(F)C(F)(F)OC(F)(F)C(F)(F)C(F)(F)C(F)(F)F`, the compound was called inactive in assay [1] and in assay [2].
